# Measurements as given in PubChem BioAssay (NCATS).
# “And” between values parts separate entries of the source, which are not always exact repeats. Equal values may be shown once. Values without a mark were called inactive. Records with an inconclusive call do not appear. A call without a number means that no potency is given here. The source made the active and inactive calls. Unless noted, calls follow the shape of the dose curve; as a rule, active = well fitted curve in the direction sought with a large enough effect; inconclusive = small, poorly fitted or top-dose-only effect, or another doubt; inactive = no such curve, though single readings can be large; an effect the other way counts as inactive or inconclusive.
# How the values were obtained:
# [1] = qHTS assay to identify small molecule inhibitors of chordoma cells - UCH-1 (AID 1259355); also: nearly all actives have a fitted effect of over 55% in size; also: potency is read from the fitted curve at half-maximal effect; series mostly up to about 46 µM
# Summary of the method: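 Cells (800/well) were seeded and left overnight at 37 C, 5% CO2, then treated with drugs at 15 concentrations plus a combination mix of auranofin, camptothecin, doxorubicin, rubitecan and topotecan. Viability after 48hr was read by CellTiter-Glo luminescence.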
# [2] = qHTS assay to identify small molecule inhibitors of chordoma cells - UCH-2 (AID 1259356); also: potency is read from the fitted curve at half-maximal effect
# [3] = qHTS assay for small molecule agonists of the antioxidant response element (ARE) signaling pathway measured by Nrf2-dependant transcriptional activity (AID 720636; active = well fitted curve in the direction sought with a large enough effect in the repeat runs; an effect the other way counts as inactive or inconclusive;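 also: HepG2 cells with an ARE-driven luciferase reporter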)
# Summary of the method: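 Nrf2-dependent transcription is measured in ARE-luc HepG2 cells: compound is applied for 16 hr at 37 C after a 6 hr attachment period, and luciferase activity is quantified by luminescence using ONE-Glo.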
# [4] = qHTS assay for small molecule antagonists of the retinoid-related orphan receptor gamma (ROR-gamma) signaling pathway - cell viability counter screen (AID 720652; active = well fitted curve in the direction sought with a large enough effect in the repeat runs; an effect the other way counts as inactive or inconclusive;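 also: series mostly up to about 92 µM; compound exposure lasted 16 hr before ATP read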)
# Summary of the method: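 Luminescence from CellTiter-Glo after 30 min at room temperature reported cellular ATP as the cytotoxicity measure. Cells were the CHO reporter line with doxycycline-induced ROR-gamma expression, exposed to compound for 16 hr at 37 C.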
# [5] = qHTS assay for small molecule agonists of the antioxidant response element (ARE) signaling pathway measured by Nrf2-dependant transcriptional activity - cell viability counter screen (AID 720653; active = well fitted curve in the direction sought with a large enough effect in the repeat runs; an effect the other way counts as inactive or inconclusive); conditions: ARE-bla HepG2 viability, CellTiter-Glo ATP luminescence, 16 h; stronger effect = lower value
# Summary of the method: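 ARE-bla HepG2 cells treated with compounds for 16 h at 37C; this counter screen measures viability as intracellular ATP by CellTiter-Glo luminescence after 30 min at room temperature.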
# [6] = qHTS Assay for Identifying Gametocytocidal Compounds (AID 743244);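 also: actives lower the fluorescent signal which means gametocytes are killed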; conditions: P. falciparum 3D7 stage III-V gametocytes, alamarBlue, 72 h; max response: stronger effect = lower value
# Summary of the method: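 In this qHTS viability screen, late-stage 3D7 gametocytes are incubated with compound for 72 h, then with alamarBlue for 24 h; reduced resorufin fluorescence marks killing.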
# [7] = qHTS assay for cell viability of HEK293 cells (AID 743288); conditions: ATP luminescence (CellTiter-Glo), 18 h; max response: stronger effect = lower value; also: nearly all actives have a fitted effect of over 50% in size
# Summary of the method: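 Environmental chemicals tested in qHTS format against parental HEK293 cells; 18 h treatment, 37 C; read-out ATP luminescence (CellTiter-Glo), 30 min RT development.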
# [8] = qHTS for compounds that reverse cellular toxicity of Amyloid beta (A-beta) peptide in yeast: LOPAC Validation Assay (AID 720559)
# Summary of the method: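 OD600 growth readout after 48 hr at 30 C; A-beta-toxic yeast plus pinned compounds in medium. Normalization: DMSO = negative, equimolar FeCl3 + clioquinol = positive.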
# [9] = qHTS for Activators of Parkin Expression: LOPAC Validation Assay (NLuc Reporter) (AID 720572)
# Summary of the method: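 Neuronal cells with a Parkin promoter-driven FLuc/NLuc coincidence reporter were treated 24 h at 37 C in 7-point dose response (LOPAC). NLuc luminescence read after FLuc; signals normalized to DMSO and positive control (100%).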
# [10] = biological target: T1, Hexokinase-4 (Homo sapiens) + Glucokinase regulatory protein (Homo sapiens) (UniProt P35557+Q14397); test: qHTS assay for inhibitors of recombinant human GCK-GKRP interaction: Diaphorase-coupled assay (AID 743205)
# Summary of the method: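 Resorufin fluorescence (525/590 nm), read each minute over 30 min, reports GCK activity coupled via G6PDH and diaphorase. Reaction: 10 nM GST-GCK, 10 nM FLAG-GKRP, 5 mM glucose, 0.4 mM ATP, 0.15 mM NADP+, 0.1 mM resazurin.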
# [11] = biological target: T1, Hexokinase-4 (Homo sapiens) + Glucokinase regulatory protein (Homo sapiens); test: qHTS assay for inhibitors of recombinant human GCK-GKRP interaction: ADP-Glo assay (AID 743206)
# Summary of the method: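 GST-GCK and FLAG-GKRP (15 nM each in the dispensed mix, with 2 uM S6P) react with 0.4 mM ATP and 5 mM glucose (final) in Hepes pH 7.6 for 60 min at room temperature. ADP is measured by ADP-Glo luminescence.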
# [12] = biological target: T1, Hexokinase-4 (Homo sapiens) + Glucokinase regulatory protein (Homo sapiens); test: qHTS assay for inhibitors of recombinant human GCK-GKRP interaction: HTRF assay (AID 743207)
# Summary of the method: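 HTRF read-out (ex 320 nm; 615/665 nm emission) after 60 min RT equilibration of 5 nM GST-GCK, 5 nM FLAG-GKRP, 2 uM S6P, compound and anti-FLAG/anti-GST detection antibodies; signal normalized between DMSO wells with and without GCK.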
# T1 sequence (P35557 whole entry, looked up): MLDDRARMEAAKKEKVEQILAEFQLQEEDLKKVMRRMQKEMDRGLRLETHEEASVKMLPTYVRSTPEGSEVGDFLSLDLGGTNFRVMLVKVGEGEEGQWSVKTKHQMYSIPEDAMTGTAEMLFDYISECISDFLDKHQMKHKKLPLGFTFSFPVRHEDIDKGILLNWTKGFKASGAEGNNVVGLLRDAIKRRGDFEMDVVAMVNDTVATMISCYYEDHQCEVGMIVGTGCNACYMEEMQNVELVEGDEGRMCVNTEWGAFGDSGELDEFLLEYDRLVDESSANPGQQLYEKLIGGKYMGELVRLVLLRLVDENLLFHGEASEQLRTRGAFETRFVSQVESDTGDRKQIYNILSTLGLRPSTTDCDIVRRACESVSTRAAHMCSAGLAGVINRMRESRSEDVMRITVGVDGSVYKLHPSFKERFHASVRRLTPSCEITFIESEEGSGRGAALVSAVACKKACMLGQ
# T1 sequence (Q14397 whole entry, looked up): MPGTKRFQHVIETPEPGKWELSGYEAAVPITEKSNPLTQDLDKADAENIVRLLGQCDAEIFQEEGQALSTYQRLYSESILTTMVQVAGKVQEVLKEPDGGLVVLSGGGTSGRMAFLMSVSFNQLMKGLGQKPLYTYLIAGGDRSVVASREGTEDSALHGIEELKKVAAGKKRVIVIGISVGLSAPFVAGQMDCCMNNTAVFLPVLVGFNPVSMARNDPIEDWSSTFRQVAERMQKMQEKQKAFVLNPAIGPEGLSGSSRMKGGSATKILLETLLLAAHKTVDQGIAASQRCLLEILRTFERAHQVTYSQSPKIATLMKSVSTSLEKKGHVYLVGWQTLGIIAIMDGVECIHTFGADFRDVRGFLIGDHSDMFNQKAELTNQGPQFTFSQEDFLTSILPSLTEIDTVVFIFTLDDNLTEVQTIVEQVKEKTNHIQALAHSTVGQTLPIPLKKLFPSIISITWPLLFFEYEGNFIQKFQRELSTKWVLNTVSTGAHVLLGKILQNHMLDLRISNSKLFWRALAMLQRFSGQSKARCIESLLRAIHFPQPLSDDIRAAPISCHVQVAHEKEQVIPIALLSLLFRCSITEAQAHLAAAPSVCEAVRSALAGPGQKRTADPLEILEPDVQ
compound,measurement,setting,value
CNC(C)CCC=C(C)C (stereo unspecified),Potency,[1],inactive
same,Potency,[2],inactive
CC(C)(C)c1ccc2c(S(=O)(=O)O)c(C(C)(C)C)ccc2c1,Potency,[1],inactive
same,Potency,[2],inactive
O=C(O)c1ccc(OCCn2ccnc2)cc1,Potency,[1],inactive
same,Potency,[2],inactive
H-RKDVY-OH,Potency,[1],inactive
same,Potency,[2],inactive
CCCOC(=O)c1ccccc1O,Potency,[1],inactive
same,Potency,[2],inactive
C[C@@H]1C[C@H]2[C@@H]3CCC4=CC(=O)C=C[C@]4(C)[C@@]3(F)[C@@H](O)C[C@]2(C)[C@@]1(O)C(=O)COC(=O)c1cccc(S(=O)(=O)O)c1,Potency,[1],inactive
same,Potency,[2],inactive
Cc1cc(C(=O)NCCc2ccc(S(=O)(=O)NC(=O)NN3CCCCCC3)cc2)no1,Potency,[1],inactive
same,Potency,[2],inactive
C[C@]12CC[C@@H]3c4ccc(OC(=O)c5ccccc5)cc4CC[C@H]3[C@@H]1CC[C@@H]2O,Potency,[1],inactive
same,Potency,[2],inactive
NC(=O)c1cc[n+](CC2=C(C(=O)O)N3C(=O)[C@@H](NC(=O)C(c4ccccc4)S(=O)(=O)[O-])[C@H]3SC2)cc1 (stereo partly specified),Potency,[1],inactive
same,Potency,[2],inactive
C[C@@H]1O[C@@H]1P(=O)(O)O,Potency,[1],inactive
same,Potency,[2],inactive
CCOC(C)OCC,Potency,[3],inactive
same,outcome,[4],inactive
same,max response,[5],-4.14%
same,max response,[6],16.8%
same,max response,[7],7.3%
same,Potency,[1],inactive
same,Potency,[2],inactive
CS(=O)(=O)OCC(O)C(O)COS(C)(=O)=O (stereo unspecified),Potency,[1],inactive
same,Potency,[2],inactive
CC(C)[C@@H](C)/C=C/[C@@H](C)[C@H]1CC[C@H]2/C(=C/C=C3\C[C@@H](O)CC[C@@H]3C)CCC[C@]12C,Potency,[1],inactive
same,Potency,[2],inactive
C[N@+]12CCCC[C@@H]1CCC(=C(c1cccs1)c1cccs1)C2,Potency,[1],inactive
same,Potency,[2],inactive
COc1ccc2c(c1)N(C[C@H](C)CN(C)C)c1ccccc1S2,Potency,[1],inactive
same,Potency,[2],inactive
CO,Potency,[3],inactive
same,outcome,[4],inactive
same,max response,[5],-2.74%
same,max response,[6],16%
same,max response,[7],1.36%
same,Potency,[1],inactive
same,Potency,[2],inactive
CN(C)c1ccc(C(=C2C=CC(=[N+](C)C)C=C2)c2c(O)c(S(=O)(=O)[O-])cc3cc(S(=O)(=O)O)ccc23)cc1,Potency,[1],14.1 µM (active)
same,Potency,[2],20.6 µM (active)
O=C(OC[C@H]1O[C@@H](OC(=O)c2cc(O)c(O)c(OC(=O)c3cc(O)c(O)c(O)c3)c2)[C@H](OC(=O)c2cc(O)c(O)c(OC(=O)c3cc(O)c(O)c(O)c3)c2)[C@@H](OC(=O)c2cc(O)c(O)c(OC(=O)c3cc(O)c(O)c(O)c3)c2)[C@@H]1OC(=O)c1cc(O)c(O)c(OC(=O)c2cc(O)c(O)c(O)c2)c1)c1cc(O)c(O)c(OC(=O)c2cc(O)c(O)c(O)c2)c1,Potency,[1],15.8 µM (active)
same,Potency,[2],16.4 µM (active)
CNC(=O)OCc1cccc(COC(=O)NC)n1,Potency,[1],inactive
same,Potency,[2],inactive
O=C1CC[C@@H](C(=O)N[C@H]2C[C@@H]2c2ccccc2)N1,Potency,[1],inactive
same,Potency,[2],inactive
CCOC(=O)c1c[nH]c2cc(OCC(C)C)c(OCC(C)C)cc2c1=O,Potency,[1],inactive
same,Potency,[2],inactive
S=C1SCN(Cc2ccccc2)CN1Cc1ccccc1,Potency,[1],inactive
same,Potency,[2],inactive
CO[C@H]1C[C@H](O[C@H]2[C@H](C)[C@@H](O[C@@H]3O[C@H](C)C[C@H](N(C)C)[C@H]3O)[C@@H](C)C[C@]3(CO3)C(=O)[C@H](C)[C@@H](O)[C@@H](C)[C@@H](C)OC(=O)[C@@H]2C)O[C@@H](C)[C@@H]1O,Potency,[1],inactive
same,Potency,[2],inactive
N[C@H](CC(=O)O)C(=O)O,Potency,[1],inactive
same,Potency,[2],inactive
Oc1ccc(/C=C/c2cc(O)cc(O)c2)cc1,outcome,[8],inactive
same,outcome,[9],inactive
same,outcome,[4],inactive
same,max response,[5],7.43% and -3.23%
same,outcome,[10],inactive
same,outcome,[11],inactive
same,outcome,[12],inactive
same,max response,[6],-0.421% and 10.7%
same,max response,[7],-22.7% and -15%
same,Potency,[1],inactive
same,Potency,[2],inactive
Oc1cccc(O)c1O,Potency,[3],inactive
same,outcome,[4],inactive
same,max response,[5],-24.8%
same,max response,[6],-2.15%
same,max response,[7],-17.5%
same,Potency,[1],inactive
same,Potency,[2],inactive
